Bioassay records (PubChem BioAssay)
Only some compounds are listed: those with a hit (about 4.7% of all), similar ones and a draw of the others.
KLK7 zymogen act: activates the human kallikrein-7 zymogen. P49862. purified proKLK7, EDANS-DABCYL substrate fluorescence; 100% is mature enzyme control, 0% vehicle. activation, % at 7 µM. actives 0.9% (n = 370,000);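 active = activation above the mean of all tested compounds plus 3 SD, computed per campaign excluding outliers beyond control limits, cut at about 13% in these data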
ADAM17 inh: inhibitors of human ADAM17; inhibition, % at 6.95 µM; recombinant ADAM17, EDANS/DABCYL FRET peptide cleavage; AID 720648; actives 0.83% (n = 370,000);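 active = inhibition above the mean of compounds lying between control limits plus 3 SD, set per campaign, cut at about 8.5% in these data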
DSG3 Ab inh: inhibitors of pemphigus antibody binding to human desmoglein-3; AID 588358; DSG3-coupled beads, scFv-anti-DSG3-GFP binding, flow cytometry; active compounds read low; actives 0.48% (n = 310,000); P32926; binding (percent of control), % at 10 µM;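 active = binding more than 3 SD below its plate's average and above zero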;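 note: hits lower antibody fragment binding to DSG3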
ADAM10 inh: inhibits human ADAM10; actives 0.62% (n = 370,000); inhibition, % at 7 µM; recombinant ADAM10, EDANS/DABCYL FRET peptide cleavage, 3 h; AID 720582;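 active = inhibition above a per-campaign cutoff equal to the mean of compounds falling between control-based bounds plus 3 SD, cut at about 20% in these data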
Target sequence (O14672 214-748 limits assumed): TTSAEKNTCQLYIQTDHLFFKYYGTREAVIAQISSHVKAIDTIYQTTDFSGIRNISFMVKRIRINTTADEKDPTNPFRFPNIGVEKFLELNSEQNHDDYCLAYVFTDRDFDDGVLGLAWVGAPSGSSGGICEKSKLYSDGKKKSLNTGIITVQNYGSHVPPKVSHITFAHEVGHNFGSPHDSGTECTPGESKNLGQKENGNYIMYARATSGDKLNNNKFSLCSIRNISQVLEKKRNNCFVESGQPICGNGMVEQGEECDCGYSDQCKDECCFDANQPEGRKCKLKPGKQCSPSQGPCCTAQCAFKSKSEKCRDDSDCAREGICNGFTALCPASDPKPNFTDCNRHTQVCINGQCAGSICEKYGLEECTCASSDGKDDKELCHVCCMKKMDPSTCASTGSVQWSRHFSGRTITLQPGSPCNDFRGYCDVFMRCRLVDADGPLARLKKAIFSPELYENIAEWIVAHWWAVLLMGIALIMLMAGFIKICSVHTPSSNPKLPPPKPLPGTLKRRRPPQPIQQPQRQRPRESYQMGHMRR
rCAG RNA binder: binds r(CAG) RNA repeats | inhibition, % at 3 µM | r(CAG) RNA repeat, TO-PRO-1 dye displacement fluorescence | actives 1.3% (n = 370,000);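 active = inhibition above the plate cutoff, the mean of all test compounds on that plate plus 3 SD, cut at about 35% in these data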;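 note: higher means more dye released from RNA so lower well fluorescence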
MPTP inh: permeability transition pore inhibition; isolated mouse mitochondria, Ca2+ swelling absorbance, 30 min; inhibition, % at 10 µM; actives 1.4% (n = 360,000);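 active = inhibition of 50% or more, scaled per plate between neutral and stimulator controls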
MPTP counter: mitochondrial membrane potential, counter-screen; shares compounds with MPTP inh; isolated mitochondria, Rhodamine 123 fluorescence; inhibition, % at 10 µM; actives 78% (n = 5,000); AID 624504; in the data active = inhibition above about 22%
MPTP swell DR: MPTP inhibition, dose response swelling confirmation; shares compounds with MPTP inh; isolated mitochondria swelling, absorbance; IC50, µM; actives 58% (n = 780); AID 651561; in the data active = IC50 below about 20 µM
MPTP counter DR: active in counter-screen for permeability transition pore inhibitors; shares compounds with MPTP inh; isolated mitochondria counterscreen, fluorescence read-out; IC50, µM; actives 49% (n = 780); AID 651564; in the data active = IC50 below about 80 µM
Each line names hits and unclear results; the compound was inactive in the other large screens (follow-up assays come after a bar, where shown); ! = repeats disagree.

CC(C)(C)c1ccc(OCCCn2ccnc2)cc1	MPTP inh active | MPTP counter inactive | MPTP swell DR 13 | MPTP counter DR 27
O=C(Nc1ccc(Cl)cc1)Nc1ccc(N2CCOCC2)cc1	MPTP inh 69.2 | MPTP counter 57.3
Cc1ccc(S(=O)(=O)Nc2ccccc2CNc2ccc(Br)cn2)cc1	MPTP inh 68 | MPTP counter 70
COc1cccc2c(=O)cc(C)n(CC(=O)Nc3ccc(Br)cc3)c12	MPTP inh 70 (no result: DSG3 Ab inh) | MPTP counter 33
CC(C)CC(=O)Nc1ncc([N+](=O)[O-])s1	MPTP inh 67 | MPTP counter 56
C/C(=N\NC(=O)C(=O)Nc1ccc(C)c(Cl)c1)c1ccncc1	MPTP inh 55 | MPTP counter inactive | MPTP swell DR 1.5 | MPTP counter DR <2.5
CCCCc1c(-c2ccccc2OC)ncn1Cc1cccc(OC)c1	none (no result: DSG3 Ab inh, MPTP inh)
O=C(NCCCCc1ccccc1)Nc1cccc(F)c1	MPTP inh 56 | MPTP counter 96
CCN1/C(=C/c2ccc3cc(C)cc(C)c3[n+]2CC)Sc2cc(C)ccc21	MPTP inh 87.2 | MPTP counter 97.2
CCOc1ccccc1CN1CCCC(C(=O)Nc2cccc(-n3cccn3)c2)C1 (stereo not drawn)	MPTP inh 58 (no result: DSG3 Ab inh) | MPTP counter inactive | MPTP swell DR 6.8 | MPTP counter DR 18
O=C(Nc1cc(F)ccc1F)N1CCN(c2ccnc3cc(Cl)ccc23)CC1	MPTP inh 59 (no result: DSG3 Ab inh) | MPTP counter 36
CC(C)c1ccc(-c2cc(C(=O)N3N=C(C(F)F)CC3(O)C(F)F)c3ccccc3n2)cc1 (stereo not drawn)	MPTP inh 76.7 | MPTP counter 96.7
c1cc(-c2ccsc2)n2cnnc2c1	none (no result: DSG3 Ab inh)
CCOC(=O)c1c(C(F)(F)C(F)(F)C(F)(F)C(F)(F)F)n[nH]c1C	MPTP inh 73 | MPTP counter 78
O=C(O)c1ccc2oc(=O)c(S(=O)(=O)c3ccc(F)cc3)cc2c1	none
Cc1ccc(/C=C2/SC(=S)N(CCC(=O)N3CCN(C)CC3)C2=O)cc1	MPTP inh 79 | MPTP counter inactive | MPTP swell DR inactive | MPTP counter DR inactive
O=C1CN(S(=O)(=O)c2cccc(Cl)c2Cl)c2ccccc2N1	none (no result: DSG3 Ab inh)
O=C(CSc1nnc(-c2cccnc2)n1C1CCCCC1)N1CCCC1	none (no result: DSG3 Ab inh, MPTP inh)
COC(=O)C(CC(C)C)NC(=O)c1cccs1 (stereo not drawn)	none
O=C(CSc1nc2ncc(Br)cc2[nH]1)c1ccc([N+](=O)[O-])cc1	none
O=S(=O)(c1ccc(NC(=S)Nc2ccc(OC(F)F)cc2)cc1)N1CCOCC1	MPTP inh 98 | MPTP counter 90
CCCCCCN1CCN(C2CN(Cc3cn(Cc4ccc(C(F)(F)F)cc4)nn3)S(=O)(=O)C2)CC1 (stereo not drawn)	none (no result: DSG3 Ab inh, MPTP inh)
COc1ccc2c(c1)[C@H]1[C@H](CO2)[C@H](c2ccccc2)[C@]2(C)C(=O)N(Cc3ccc(C)cc3)CC(=O)N12	none (no result: KLK7 zymogen act, ADAM17 inh, ADAM10 inh, rCAG RNA binder)
CCCCOc1ccc(CSCCN=C(N)N)cc1	MPTP inh 72 | MPTP counter inactive | MPTP swell DR 4.3 | MPTP counter DR 24
CN1CCCC(CC2c3ccccc3Sc3ccccc32)C1 (stereo not drawn)	MPTP inh 100 | MPTP counter inactive | MPTP swell DR 9.4 | MPTP counter DR inactive
COc1ccc(Cc2nc3ccc(C(=O)NCc4cc(C)no4)cc3o2)cc1OC	none
CC(C)c1[nH]nc2c1C(c1ccc(Br)cc1)NC2=O (stereo not drawn)	none (no result: DSG3 Ab inh, MPTP inh)
FC(F)(F)c1nc(N2CCCC2)ncc1-c1nnnn1-c1ccccc1	MPTP inh 73.4 | MPTP counter 65.4
CN(C)CCOc1ccc(-c2c(-c3ccccc3)sc3ccccc23)cc1	MPTP inh 104 | MPTP counter inactive
Cc1ccc(C(=O)OCC(=O)NC(=O)c2ccccc2)o1	none
COc1ccc(CNC(=O)c2cc(-c3ccccc3)c(N3CCOCC3)s2)cc1OC	none (no result: DSG3 Ab inh, MPTP inh)
Nc1[nH]c(C(=O)c2ccccc2)c(-c2ccccc2C(F)(F)F)c1C(=O)c1c[nH]c2ccccc12	none (no result: DSG3 Ab inh, MPTP inh)
Cc1cc(NC(=O)Nc2ccc(Cl)c(Cl)c2)no1	MPTP inh 82 | MPTP counter 94
CCCCCc1ccc(-c2n[nH]c(=O)c3ccccc23)cc1	none (no result: DSG3 Ab inh, MPTP inh)
Cc1cc(C)cc(OCC(=O)N2N=C(C(F)(F)F)CC2(O)C(C)(C)C)c1 (stereo not drawn)	MPTP inh 57 | MPTP counter 43
COC(=O)C1=C(C)N(Cc2cccc(C(F)(F)F)c2)C(=NCc2cc(OC)c(OC)c(OC)c2)NC1c1cccc(Cl)c1 (stereo not drawn)	none (no result: DSG3 Ab inh, MPTP inh)
O=C(NCc1ccccc1)[C@@H]1CCCN1C(=O)[C@H]1CCCN1C(=O)c1ccc(Cl)c(Cl)c1	none (no result: DSG3 Ab inh, MPTP inh)
Cc1cc2c(NCCc3ccccc3)ncnc2s1	MPTP inh 103 | MPTP counter 95
COc1ccccc1-c1nnc2n1N=C(c1ccc3c(c1)OCO3)CS2	none (no result: DSG3 Ab inh, MPTP inh)
C=CCN1C(=O)[C@@H](CC(=O)NCCC(C)C)[C@]2(C(=O)OC)CCCCC=C12	none (no result: DSG3 Ab inh, MPTP inh)
Cc1ccccc1Nc1nc(N)nc(CSc2nc3ccccc3c(=O)n2C)n1	MPTP inh 57.2 | MPTP counter 22.1
CC(C)(C)C1CCc2c(sc(NC(=O)CSc3ncn[nH]3)c2C#N)C1 (stereo not drawn)	MPTP inh 52.0 (no result: DSG3 Ab inh) | MPTP counter 66.4
COc1ccc(N(C)S(=O)(=O)c2cccc(C(=O)OCC(=O)N(C)c3ccccc3)c2)cc1	none
NC(N)=Nc1ccc(C=C2C=Cc3ccccc32)cc1	MPTP inh 58.2 | MPTP counter inactive | MPTP swell DR 3.68 | MPTP counter DR 31.3
O=C(/C=C/NNC(=O)c1cccc(Br)c1)c1cccc(Br)c1	MPTP inh 51 | MPTP counter 58
O=C1/C(=C/c2ccccc2[N+](=O)[O-])COc2ccccc21	none
Cc1ccc(Cn2c(=N)n(CC(O)c3ccco3)c3ccccc32)cc1 (stereo not drawn)	MPTP inh 70.3 | MPTP counter 43.2
Cc1cc2cc3c(=O)[nH]c(=O)cc-3n(CC(O)C(O)C(O)CO)c2cc1C (stereo not drawn)	none
Cc1cnc(CNC(=O)c2ccc3nc([C@@H]4O[C@H](CO)[C@H](O)[C@H](O)[C@H]4O)[nH]c3c2)cn1	none (no result: DSG3 Ab inh)
COc1cccc(-c2csc(N3CCN(C(=S)Nc4ccccc4)CC3)n2)c1	none
